DT40 TDP1 CPT – qHTS for Inhibitors of human tyrosyl-DNA phosphodiesterase 1 (TDP1): qHTS in cells in presence of CPT | chicken DT40 Tdp1-/-;hTDP1 cells + 20 nM CPT, ATP luminescence, 48 h | Potency, µM (series often up to 46.2 µM), inactives show at the highest dose activity change, negative = growth inhibition, hits mostly inhibitors | hit rate 12% among 420,000 | AID 686979, 2013; also: potency is read from the fitted curve at half-maximal effect; nearly all actives have a fitted effect of over 55% in size
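Chicken DT40 Tdp1-/- cells complemented with human TDP1, 400 cells/well, exposed to compounds plus 20 nM camptothecin for at least 48 h at 37 C; viability read as ATP content by CellTiter-Glo luminescence.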
DT40 TDP1 no CPT – qHTS for Inhibitors of human tyrosyl-DNA phosphodiesterase 1 (TDP1): qHTS in cells in absence of CPT | DT40 Tdp1-/- hTDP1 cells, no CPT, ATP luminescence, 48 h | Potency, µM (doses to about 46.2 µM), without a hit: at the highest dose activity change, negative = growth inhibition, hits mostly inhibitors | hit rate 15% among 420,000; also: potency is read from the fitted curve at half-maximal effect; nearly all actives have a fitted effect of over 55% in size
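No-CPT arm: Tdp1-/-;hTDP1 DT40 cells (400/well) plus compounds, incubated ≥48 hr at 37 °C. Readout CellTiter-Glo luminescence.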
IL1B secr inh – qHTS for Inhibitors of Inflammasome Signaling: IL-1-beta AlphaLISA Primary Screen | THP-1 LPS/ATP IL-1B secretion, AlphaLISA, 16 h; stronger effect = lower value | activity change, % at 57.5 µM | hit rate 4.7% among 360,000; in the data active = activity change below about -50%; inconclusive = mostly about -30% to -49%
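THP-1 cells pretreated 1 hr with compounds (up to 57.5 uM final), then stimulated with LPS (250 ng/mL final) plus ATP (1.25 mM final); secreted IL-1B measured by AlphaLISA after 16 hr, decreased signal indicating inhibition.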
HT1080 IDH1KD tx – qHTS for induction of synthetic lethality in tumor cells producing 2HG: qHTS for the HT-1080-IDH1KD cell line; HT-1080 IDH1 knockdown viability, ATP luminescence, 48 h; Potency, µM (doses to about 46.1 µM), without a hit: at the highest dose activity, negative = toxicity, actives largely listed as cytotoxic; hit rate 2% among 360,000;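 also: potency is read from the fitted curve at half-maximal effect; 0% = DMSO wells and -100% = cell-free medium wells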
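Knockdown cells (IDH1KD HT-1080) received compounds 2 h after plating at 750 cells/well and were kept 48 h at 37 °C in 5% FBS RPMI. A CellTiter-Glo luminescence read gave % activity for curve fitting.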
HT1080NT lethal – qHTS for induction of synthetic lethality in tumor cells producing 2HG: qHTS for the HT-1080-NT fibrosarcoma cell line; HT-1080-NT fibrosarcoma viability, CellTiter-Glo ATP luminescence, 48 h; Potency, µM (series often up to 46.1 µM), inactives show at the top dose activity, negative = less viability, hits mostly cytotoxic; AID 686970, 2013; hit rate 1.6% among 360,000;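 also: NT is the 2HG producing partner of a matched IDH1 knockdown line; potency is read from the fitted curve at half-maximal effect; 0% = DMSO-treated cells and -100% = media-only wells without cells; nearly all actives have a fitted effect of over 55% in size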
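A 48-hour cytotoxicity screen used HT-1080-NT cells plated 2 hours before compound delivery. ATP-based CellTiter-Glo luminescence measured viability, normalized to DMSO and no-cell controls.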
* marks the source's active call; other numbers are inactive results; i = inactive; ? = inconclusive; . = not tested or not shown; [ ] = another dose, or the depositor's remark. Shown are actives, neighbours in structure and some others; about 19% of the full set was active somewhere. Unless noted, calls follow the shape of the dose curve; as a rule, active = well fitted curve in the direction sought with a large enough effect; inconclusive = small, poorly fitted or top-dose-only effect, or another doubt; inactive = no such curve, though single readings can be large; an effect the other way counts as inactive or inconclusive. Unless noted, % is scaled to controls: 0 for no effect and ±100 for the full control effect.

SMILES	DT40 TDP1 CPT	DT40 TDP1 no CPT	IL1B secr inh	HT1080 IDH1KD tx	HT1080NT lethal
O=C(Nc1ccncc1)c1c(F)c(F)c(F)c(F)c1F	-10.1%	-29.3%	-95.7*	-23.0%	-9.1%
Cc1ccc(CSc2nnc(-c3ccco3)o2)cc1	-3.6%	9.2%	-21.2	14.4%	10.8%
O=S1(=O)CCS(=O)(=O)C1c1ccccc1	?	?	?	20.6µM*	23.1µM*
COc1ccc(C2/C=C\CN(C(=O)C3CCCC3)[C@H](Cc3ccccc3)C(=O)N2Cc2ccc(F)cc2)cc1 (some centres undefined)	23.1µM*	?	-22.1	-22.0%	-17.0%
Cc1nn(-c2ccccc2)c(C)c1/C=N/n1c(-c2ccncc2)n[nH]c1=S	-2.6%	-19.0%	0.0	-18.4%	-8.0%
O=C(CCC(=O)N1CCN(c2ccc(O)cc2)CC1)c1cccs1	?	23.1µM*	8.4	-29.6%	5.5%
CCC(c1nnnn1C1CCCCC1)N1CCN(C(=O)c2ccco2)CC1 (centres undefined)	-2.9%	?	-2.4	-1.4%	2.3%
CC(C)CN(C(=O)c1nn(C)c(=O)c2ccccc12)c1nc2ccccc2s1	?	?	4.5	14.4%	-2.6%
O=C(NCC1CCC2(CCN(Cc3ccc4ncccc4c3)CC2)O1)C1CCCO1 (centres undefined)	-7.1%	-13.5%	.	.	.
CCCCCn1ccc(=N)cc1	9.2µM*	5.17µM*	-29.8	-18.7%	-11.1%
Cc1cc2c3c(c1)C(C)CC(C)(C)N3C(=O)C2=O (centres undefined)	23.1µM*	?	-2.0	-11.0%	-4.7%
CCc1cccc(C)c1NC(=O)CN(C)Cc1cccc(F)c1	?	16.4µM*	7.1	-5.9%	1.3%
CCOC(=O)c1c(-c2ccc(C)o2)csc1NC(=O)CSc1ncn[nH]1	-20.3%	-7.3%	0.0	-26.0%	-6.9%
Cc1nn(-c2ccccc2)c(Cl)c1/C=C/C(=O)c1ccccc1	?	?	-94.7*	?	?
O=C(Nc1ccc([N+](=O)[O-])cc1)c1cccc([N+](=O)[O-])c1	5.6%	8.7%	34.2	-20.8%	-18.8%
CCOC(=O)C1=CCN(S(=O)(=O)c2ccccc2F)C1c1ccc(F)cc1 (centres undefined)	?	?	49.2	-0.7%	4.7%
Cc1ccc(-n2cc(-c3ccc([N+](=O)[O-])cc3)[nH]c2=S)c(C)c1	16.4µM*	16.4µM*	-1.6	-2.3%	-1.9%
Clc1ccc(-c2nnc(COc3ncnc4sccc34)o2)cc1	5.9%	-3.6%	33.1	9.6%	4.2%
COCCOC1CCN(C(=O)C2CCC(=O)N(CCc3ccccc3)C2)CC1 (centres undefined)	-11.6%	-8.6%	i	-4.0%	-4.0%
CN(C)c1ccc(-c2ccnc3c2CC(C)(C(=O)NCC2CCOCC2)O3)cc1 (centres undefined)	16.4µM*	13µM*	0.0	-4.2%	-21.4%
COc1ccc(C2c3cc(OC)c(OC)cc3CCN2C(=O)c2ccccc2Br)cc1OC (centres undefined)	-10.8%	?	?	0.6%	-18.1%
Cc1cccc(C)c1N1C(=O)CC(Sc2ccccc2N)C1=O (centres undefined)	?	?	15.2	-3.8%	-4.9%
Cc1ccc(NC(=O)c2ccc(S(=O)(=O)N3CC(C)CC(C)C3)cc2)cc1S(=O)(=O)N1CCOCC1 (centres undefined)	16.4µM*	7.31µM*	-22.3	-7.9%	-2.0%
CCN1C(=O)[C@@H]2[C@@H](c3ccc(-c4ccc5c(c4)OCO5)c(OC)c3)N3CCC[C@@]3(C(=O)OC)[C@@H]2C1=O	-9.7%	?	3.1	3.3%	5.8%

Screening results: PubChem BioAssay, National Center for Advancing Translational Sciences (NCATS)
